The whole screen tested about 360,000 compounds, of which about 25,000 (6.9%) were called active. A call without a number means that no potency is given here. Roughly 9% stayed inconclusive and do not appear here. The call rests on the fitted dose curve; in most records, active means well fitted inhibition curve with a large enough effect; inconclusive means small, poorly fitted or top-dose-only effect; inactive means flat fitted curve, though single readings scatter. Many of the other results were omitted from the sample, so actives are more common in it than they were.
molecular target: Luciferin 4-monooxygenase (Photinus pyralis) (UniProt P08659); test: qHTS profiling assay for firefly luciferase inhibitor/activator using purifed enzyme and Km concentrations of substrates (counterscreen for miR-21 project); conditions: purified FLuc, luminescence inhibition; series mostly up to 57.5 µM; further: nearly all actives have a fitted effect of over 55% in size
Sequence (P08659 whole entry, looked up): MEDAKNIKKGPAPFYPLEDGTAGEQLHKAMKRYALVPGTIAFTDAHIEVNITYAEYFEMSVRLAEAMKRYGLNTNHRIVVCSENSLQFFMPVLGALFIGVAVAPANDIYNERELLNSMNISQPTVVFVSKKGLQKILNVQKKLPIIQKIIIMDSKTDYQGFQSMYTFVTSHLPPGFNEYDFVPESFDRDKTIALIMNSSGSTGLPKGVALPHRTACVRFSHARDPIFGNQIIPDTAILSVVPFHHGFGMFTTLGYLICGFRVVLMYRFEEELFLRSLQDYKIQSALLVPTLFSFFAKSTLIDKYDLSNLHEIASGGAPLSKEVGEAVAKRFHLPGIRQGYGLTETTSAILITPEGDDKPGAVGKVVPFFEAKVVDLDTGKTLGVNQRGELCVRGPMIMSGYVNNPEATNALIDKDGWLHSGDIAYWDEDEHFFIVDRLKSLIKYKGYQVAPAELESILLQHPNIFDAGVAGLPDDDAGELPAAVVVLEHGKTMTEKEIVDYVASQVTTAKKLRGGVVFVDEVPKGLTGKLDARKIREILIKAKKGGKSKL
Summary of the method: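 Purified P. pyralis luciferase, 10 nM final, with Km-level 10 uM D-luciferin and 10 uM ATP in 50 mM Tris acetate pH 7.5, 10 mM Mg acetate, 0.01% Tween-20, 0.05% BSA; 6-point qHTS titration about 60 µM downward; luminescence read.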
Potency means the concentration at half of the fitted maximal effect.

Structure (SMILES) | Potency
CN(C)c1ccc(NC(=O)c2ccncc2)c2ccccc12 | inactive
CCCCOc1ccc(-c2nnc(-c3ccco3)o2)cc1 | 2390 nM (active)
CCOc1ccc(-n2c(SCC(=O)NCc3ccccc3)nc3n[nH]c(C)c3c2=N)cc1 | inactive
CCOc1cccc(/C=N/NC(=S)NCCN2CCOCC2)c1O | inactive
Cc1nn(-c2ccccc2)c(C)c1/C=N/NC(=O)CSc1nc2ccccc2c(=O)n1-c1ccccc1 | inactive
COc1cccc(N2C(=O)C3CCCN3C2c2ccc(F)cc2)c1 (stereo unspecified) | inactive
COCCCNC(NC(=O)c1ccc(C)cc1)C(Cl)(Cl)Cl (stereo unspecified) | inactive
COc1ccc(-c2csc(Cc3nc(O)cs3)n2)cc1 | 2690 nM (active)
Cc1ccc(NC(=O)NC2CCCCC2)cc1S(=O)(=O)N1CCOCC1 | inactive
Cc1c2cnn(-c3ccccc3)c(=O)c2c(C)n1C(C)C(=O)Nc1ccc(Br)cc1F (stereo unspecified) | inactive
O=C(Nn1cnc2ccccc2c1=O)c1ccccc1 | inactive
O=C(CSCc1ccccc1)N1CCc2ccccc21 | 2390 nM (active)
COC(=O)[C@@H](NC(=O)Nc1cc(Cl)ccc1C)C(C)C | inactive
Cc1nnc(SCc2cc(=O)c3cc(F)ccc3[nH]2)n1C | inactive
Cc1cc(C)cc(-n2ccnc2SCC(=O)Nc2nc3ccccc3s2)c1 | inactive
N#CCC(=O)NC1CCC(CC2CCC(NC(=O)CC#N)CC2)CC1 (stereo unspecified) | inactive
Cc1ccc(Sc2cc(C(=O)c3ccccc3C(=O)O)ccc2[N+](=O)[O-])cc1 | inactive
O=C(NN=C1CCC(=NNC(=O)c2cccnc2)CC1)c1cccnc1 | inactive
O=C1CCCc2c1nc(-c1cccc(Cl)c1)n2O | inactive
COc1ccc(/C=C/C(=O)Nc2ccc(C)cc2)cc1S(=O)(=O)N1CCOCC1 | inactive
O=C(CN1c2ccccc2S(=O)(=O)c2ccccc21)Nc1cccc(C(F)(F)F)c1 | inactive
O=C(CSc1ncnc2scc(-c3ccccc3)c12)NCc1ccc2c(c1)OCO2 | inactive

Structure (SMILES) | Potency
O=C(CCCCn1c(=O)c2ccccc2n(CC(=O)Nc2cccc(C(F)(F)F)c2)c1=O)NCc1ccc2c(c1)OCO2 | inactive
COC(C[C@H](O)CC(=O)COCc1ccccc1)OC | inactive
O=C(CN1CCN(c2nc(-c3ccccc3)cs2)CC1)NCc1ccc2c(c1)OCO2 | inactive
COc1ccc(-c2ocnc2C(=O)Nc2ccc3c(c2)CCC3)cc1 | 7570 nM (active)
CCOC(=O)c1c(N)c(C#N)nn1-c1ccccc1C(=O)OC | inactive
NS(=O)(=O)c1ccc(Nc2nc(-c3ccccc3)cs2)cc1 | 21300 nM (active)
COc1ccc(CCNC(=O)c2ccccc2-c2ccccc2C(=O)O)cc1OC | inactive
COc1ccc(Nc2nc(-c3ccccc3)cs2)cc1 | 601 nM (active)
COc1ccc(NC(=O)c2sc(N)nc2-c2ccccc2)cc1 | inactive
CC1CCCN(c2csc3ccc(F)cc3c2=O)C1 (stereo unspecified) | 6010 nM (active)
CC1(C(=O)OCC(=O)Nc2ncc(Cl)cc2Cl)CC1(Cl)Cl (stereo unspecified) | inactive
COc1cc(C(C)=O)ccc1OC(C)C(=O)Nc1ccc(S(=O)(=O)N2CCCC2)cc1 (stereo unspecified) | inactive
COc1ccccc1-c1noc(CSc2nc(C)cc(=O)[nH]2)n1 | inactive
CN(C)C(=O)COC(=O)c1cccc(S(=O)(=O)N2CC3(C)CC2CC(C)(C)C3)c1 (stereo unspecified) | inactive
COc1ccccc1C(=O)Nc1c(C(=O)N(C)Cc2ccccc2)sc2nc(C)c(Cl)c(C)c12 | inactive
CC(C)(C)c1nc2ccccc2c(=O)n1N1C(=O)c2ccccc2C1=O | inactive
Cn1c(=O)nc2n(-c3ccc(Br)cc3)c3cccc(Cl)c3cc-2c1=O | inactive
COC(=O)c1ccccc1NC(=O)Cn1c(=O)n(-c2cccc(C(F)(F)F)c2)c(=O)c2c(C)c(C)sc21 | inactive
CCOc1ccc(-c2nnc(-c3ccco3)o2)cc1 | 953 nM (active)
O=C(NCc1ccccc1)C(c1ccccc1)N(C(=O)c1csnn1)c1ccc(F)cc1 (stereo unspecified) | inactive
CC(C)Oc1ccc(/C=C(\NC(=O)/C=C/c2ccco2)C(=O)NCCc2nc3ccccc3[nH]2)cc1 | inactive
COc1ccccc1CC(NC(C)=O)C(=O)NC1CCN(C(=O)Nc2ccccc2Cl)CC1 (stereo unspecified) | inactive

Structure (SMILES) | Potency
Cc1cc(C)c(C#N)c(SCc2ccccc2C(=O)O)n1 | inactive
Cc1occc1-c1nnc(SCC(=O)NC2(C#N)CCCC2)n1C | inactive
CC(=O)Nc1cc(C(=O)NCc2ccc(F)cc2)ccc1Sc1ccc(F)cc1 | inactive
CCc1nonc1NC(=O)c1oc2ccc(Cl)cc2c1C | inactive
CC(C)CNc1ncnc2c1nnn2C | inactive
COc1ccc(C2NC(=S)NC3=C2CCc2ccccc23)cc1OC (stereo unspecified) | inactive
COc1cccc(/C=C2\SC(=N)N(c3ccc(F)cc3)C2=O)c1 | inactive
CC1=C(C(=O)Nc2ccccc2)C(c2ccc(C)cc2)n2nc(SCc3ccccc3C)nc2N1 (stereo unspecified) | inactive
COc1ccc(-c2csc(Nc3ccc(O)cc3)n2)cc1 | 1350 nM (active)
Cc1cc(C)cc(NC(=O)CCS(=O)(=O)c2cc3c4c(c2)CCN4C(=O)CC3)c1 | inactive
COc1ccc(-c2csc(NC3OC(=O)c4ccccc43)n2)cc1 (stereo unspecified) | 6750 nM (active)
COC(=O)c1c(NC(=O)CCCOc2ccccc2)sc2c1CCC(C)C2 (stereo unspecified) | inactive
CC1CC(C)CN(C(=O)COC(=O)c2ccc3ncsc3c2)C1 (stereo unspecified) | inactive
CN(CC(=O)Nc1ccc(F)c(F)c1F)C(=O)Cn1cnc2c1c(=O)n(C)c(=O)n2C | inactive
O=C(OC1CCOC1=O)c1ccc(-c2nc3ccccc3s2)s1 (stereo unspecified) | 190 nM (active)
COc1ccc(-c2nn(CC(=O)Nc3ccccc3F)c3c2cnc2ccc(F)cc23)cc1 | inactive
CCN(CC)C(=O)CSc1nc2ccccc2n1CC(=O)N1CCN(c2ccccc2OC)CC1 | inactive
Brc1cccc(-c2nnn3c2nc(NC2CCCCC2)c2ccccc23)c1 | inactive
CCOc1ccc(NC(=O)c2ncoc2-c2ccco2)cc1 | 7570 nM (active)
COc1cc(C(C)=O)ccc1OC(=O)CN1C(=O)c2ccccc2C1=O | inactive
O=S(=O)(NCC(c1ccco1)N1CCOCC1)c1cc(F)ccc1F (stereo unspecified) | inactive
Cc1cccc(NC(=O)CN2CCN(C(=O)C3CCN(C(=O)/C=C/c4ccccc4)CC3)CC2)c1C | inactive

Reference: PubChem BioAssay AID588342 (National Center for Advancing Translational Sciences (NCATS), 2011)
